40 molecules from PubChem BioAssay (NCI) can be followed below.

Compounds without any hit were thinned out: in the full panel of roughly 83,000, 20% have a hit.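 Compound tested at a single concentration for 48 hours in 96-well plates; a percent growth value below 10 was scored as active.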 A number with no mark means an inactive call. Activity calls are given as the source filed them.

The test system of the experiment is HL-60(TB) leukemia. Nature of the experiment: NCI-60 one-dose screen, 48 h (100 = growth as untreated, 0 = no growth, -100 = all killed). The settings on record: 10 µM unless noted.
Take `O=C(CCCCCCNC(=O)C(O)(O)C(F)(F)F)Nc1ccc(Cl)cc1`: the growth was 9.84% (active).

For the molecule `CC1OC(O[C@@H]2C(O)C(CO)OC(O[C@H]3COC(O[C@H]4CC[C@]5(C)[C@H]6CC[C@]78OC[C@@]9(CC[C@](C)(C=O)C[C@H]97)[C@H](O)C[C@@]8(C)[C@]6(C)CC[C@H]5C4(C)C)[C@@H](OC4OC(CO)[C@@H](O)[C@@H](O)[C@@H]4O)[C@@H]3O)[C@H]2OC2OC[C@@H](O)[C@@H](O)[C@@H]2O)[C@@H](O)[C@@H](O)[C@H]1O` (stereo not given in full), the growth was -60.5% (active).

For `CN1CCN(Cc2ccc(NC(=O)c3cncc(C#Cc4cnc5ccc(N6CCSCC6)nn45)c3)cc2C(F)(F)F)CC1`, the growth is -41.6% (active).

In the case of `CC1COc2c(N3CCN(C)CC3)c(F)cc3c(=O)c(C(=O)N/N=C/c4cc[nH]c4)cn1c23` (stereo not given), the growth is 20.3%.

As for `O=C(NNc1nc2cc(F)c(F)cc2n2c(CN3CC4CNCC4C3)ccc12)c1cnccn1` (stereo not given), the growth was -1.93% (active).

As to `COc1cc(C2=NN(C(C)=O)C(c3ccc(N4CCOCC4)cc3)C2)cc(OC)c1OC` (stereo not given), the growth was 105%.

`CCOC(=O)c1ccccc1NC1=C(Cl)C(=O)c2nc(C)ccc2C1=O`: the growth is 70.9%.

Consider `CCCC(=O)NC(c1cccnc1)c1cc(C)c2cccnc2c1O` (stereo not given), for which the growth was 1.38% (active).

Regarding `O=C(CSc1nccc(=O)[nH]1)Nc1ccc(-c2nc3ccccc3[nH]2)cc1`, the growth is 115%.

Take `COc1cc(/C=C/C(=O)c2ccc(NC(=O)CSc3nnc(-c4ccc5nc(-c6ccccc6)[nH]c5c4)o3)cc2)cc(OC)c1OC`: the growth is 69%.

For `COc1ccccc1-n1cc(C#N)c(N)c1C(=O)c1ccc(C)cc1`, the growth was 56.7%.

For `Cc1ccc(/C(N)=N/C(N)=N/c2nc3ccccc3s2)cc1`, the growth is 81.6%.

As to `O=C(CCCCCCN1CC(=O)N2[C@@H](C3CC3)c3[nH]c4ccccc4c3C[C@H]2C1=O)NO`, the growth was 31.8%.

For the molecule `O=C(CCCCCCNC(=O)C(O)(O)C(F)(F)F)Nc1ncc(-c2ccc(Br)cc2)s1`, the growth was 6.28% (active).

`C(=C(\C1=NCCN1)n1cnc2ccccc21)/c1ccc2ccccc2c1`: the growth was 50.5%.

`O=C(O)c1ccc(-n2cc(CNc3ccc(Cl)cc3)c(-c3ccc(F)cc3)n2)cc1`: the growth was 111%.

As to `CCC(CC)n1c(=O)c(SC2=NC3C(NN2)N(CC)C(=O)N3CC)c(C(=O)O)c2ccccc21` (stereo not given), the growth is 0.469% (active).

As to `O=C1Nc2ccccc2/C1=N\c1nnc(-c2ccccc2)o1`, the growth is 99.6%.

With `COc1c(N2CC3CCCNC3C2)c(F)cc2c(=O)c(C(=O)N/N=C/c3ccc(N(C)C)cc3)cn(C3CC3)c12` (stereo not given), the growth was 78.5%.

`Cc1ccc(NC(=S)NNC(=S)Nc2ccc(C)cc2)cc1`: the growth is 97.1%.

For `C=CCn1c(SCC(=O)c2ccc(OC)cc2)nnc1-c1ccc(OC)cc1`, the growth was 90.8%.

`CCCCCCCn1cc2c(N[C@H](C)c3ccccc3)ncnc2n1`: the growth was 117%.

As to `COc1ccccc1N1CCN(C2=CC(=O)C(C)=C(C)C2=O)CC1`, the growth is 113%.

For `Cn1cc(-c2nnc(N)nc2-c2c[nH]c3ccc(F)cc23)c2cc(Br)ccc21`, the growth was -20.7% (active).

Regarding `CN1CCN(Cc2ccc(NC(=O)c3cncc(C#Cc4cnc5ccc(OCCCS(C)(=O)=O)nn45)c3)cc2C(F)(F)F)CC1`, the growth was -6.31% (active).

`CCN(CC)c1ccc(/C=N/NC(=O)c2ccc(NS(C)(=O)=O)cc2)cc1`: the growth is 3.16% (active).

Regarding `N#Cc1nc(-c2ccccc2)oc1N1CCC(C2(C(F)(F)F)N=N2)CC1`, the growth was 95.4%.

`C#C[C@]1(O)CC[C@H]2[C@@H]3CC=C4c5sc(Nc6ncccc6C)nc5CC[C@]4(C)[C@H]3CC[C@@]21C`: the growth was -29.6% (active).

For the molecule `Clc1ccc(-c2csc(Nc3cccc(Nc4csc(-c5ccc(Cl)cc5)n4)c3)n2)cc1`, the growth is 96.1%.

For the molecule `CC1(C)CC[C@]2(C(=O)O)CC[C@]3(C)C(=CC[C@@H]4[C@@]5(C)CC/C(=N\OCCC#N)C(C)(C)[C@@H]5CC[C@]43C)[C@@H]2C1`, the growth was 148%.

Regarding `CCOC(=O)Nc1ccc2c(ccn2C(=O)c2cccc(F)c2)c1`, the growth was 12.3%.

On to `CC(C)C(=O)Nc1ccc(-c2nc(-c3cccc(O)c3)c(-c3ccnc(Br)c3)[nH]2)cc1`, for which the growth is -40.4% (active).

As to `Clc1ccc2[nH]cc(-c3nn4cc(-c5ccncc5)nc4s3)c2c1`, the growth was 89.8%.

Take `O=C(NCCNc1cc(-c2cn(-c3ccccc3)nc2-c2cccc(O)c2)ccn1)Nc1cc(C(F)(F)F)cc(C(F)(F)F)c1`: the growth was 97%.

Regarding `NS(=O)(=O)c1ccc(Nc2cc(-c3ccccc3)nc(SCC(=O)c3ccccc3)n2)cc1`, the growth is 106%.

With `COc1ccc(/C=C2\SC(=Nc3cc(C)on3)NC2=O)cc1`, the growth is 94.6%.

Take `Clc1ccc2c(OCCCN3CCOCC3)c3oc4ccccc4c3nc2c1`: the growth was 42.1%.

As for `Oc1ccc(-c2nnc(SCc3ccc(O)c4ncccc34)o2)cc1`, the growth is 5.77% (active).

For the molecule `NC(N)=Nc1ccc(Oc2cccc(Nc3ccc(Cl)c(C(F)(F)F)c3)c2)cn1`, the growth is -68% (active).

With `O=C(Nc1cc(Cl)cc(Cl)c1)Nc1nc2ccc([N+](=O)[O-])cc2s1`, the growth was -50.1% (active).
